Measured values reported in PubChem BioAssay (Tox21).
Values joined by “and” are separate entries in the source; they are usually repeats but may differ in a detail not shown here. Equal values may be shown once. Results filed as inconclusive are left out. A call without a number means that no potency is given here. More than one record can exist for a structure, and the calls need not agree. Active and inactive are the calls of the source. Unless noted, calls come from the whole dose curve; as a rule, active = well fitted cell-killing curve with a large enough effect in the repeat runs; inconclusive = weak or mixed curves, or effect the other way; inactive = flat fitted curve, though single readings scatter.

system: not listed separately; experiment: qHTS assay to identify small molecule that activate the aryl hydrocarbon receptor (AhR) signaling pathway - cell viability counter screen (AID 743086); conditions: HepG2-AhR-luc viability, CellTiter-Fluor, 24 h; series mostly up to 70.3 µM; viability change, negative = cytotoxic: at the top concentration; note: nearly all actives have a fitted effect of over 45% in size; note: potency is the fitted concentration of half-maximal effect;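 for viability change, negative = cytotoxic: HepG2 liver cells carrying the AhR DRE luciferase reporter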
Procedure, shortened: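 HepG2-AhR-luc (HG2L7.5c1) cells, 4000/well, treated 24 h at 37 C with compound; viability measured as CellTiter-Fluor fluorescence after 30 min in the same wells as the luciferase read.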

Compound	Potency
O=[N+]([O-])c1ccc(O)c([N+](=O)[O-])c1	38.7 µM (active)
N[C@@H](Cc1ccc(N(CCCl)CCCl)cc1)C(=O)O	inactive
c1ccc(P(c2ccccc2)c2ccccc2)cc1	inactive
CCC(C)c1ccc(O)cc1 (stereo unspecified)	inactive
CC(C)=CC1C(C(=O)OCc2coc(Cc3ccccc3)c2)C1(C)C (stereo unspecified)	inactive
O=[N+]([O-])c1c(Cl)c(Cl)c(Cl)c(Cl)c1Cl	inactive
CC1(C)C(C=C(Cl)Cl)C1C(=O)OC(C#N)c1cccc(Oc2ccccc2)c1 (stereo unspecified)	inactive
ClC1C(Cl)C(Cl)C(Cl)C(Cl)C1Cl (stereo unspecified)	inactive
O=c1oc2ccccc2c(O)c1C(CC(O)c1ccc(-c2ccc(Br)cc2)cc1)c1ccccc1 (stereo unspecified)	inactive
CCCCCc1cc(O)cc(O)c1	inactive
CCOc1cc(Oc2ccc(C(F)(F)F)cc2Cl)ccc1[N+](=O)[O-]	inactive
Brc1ccc(Oc2cc(Br)c(Br)cc2Br)c(Br)c1	inactive
c1ccc(NNc2ccccc2)cc1	inactive
CCC(CC)Nc1c([N+](=O)[O-])cc(C)c(C)c1[N+](=O)[O-]	inactive
CCCCN(CC)c1c([N+](=O)[O-])cc(C(F)(F)F)cc1[N+](=O)[O-]	inactive
Oc1ccc(-c2ccccc2)cc1	inactive
c1nc[nH]n1	inactive
CCC(C)c1cc([N+](=O)[O-])cc([N+](=O)[O-])c1O (stereo unspecified)	inactive and 13.7 µM (active)
C=CC(=O)OCCO	inactive

Compound	Potency
Cc1c(COC(=O)[C@@H]2[C@H](/C=C(\Cl)C(F)(F)F)C2(C)C)cccc1-c1ccccc1	inactive
C#CCOS(=O)OC1CCCCC1Oc1ccc(C(C)(C)C)cc1 (stereo unspecified)	inactive
Cc1cc(Cl)ccc1OCCCC(=O)O	inactive
N#CCCCl	inactive
CC(C)N(C(=O)SCC(Cl)=C(Cl)Cl)C(C)C	inactive
Cc1cc(C)cc(C)c1	inactive
O=C(CCl)c1ccccc1	inactive
CCCCNC(=O)n1c(NC(=O)OC)nc2ccccc21	inactive
CCOC(=O)C(C)OC(=O)c1cc(Oc2ccc(C(F)(F)F)cc2Cl)ccc1[N+](=O)[O-] (stereo unspecified)	inactive
CCC(C)(c1ccc(O)cc1)c1ccc(O)cc1	inactive
Cc1ccc(N)c(N)c1	inactive
CC(C)(c1cc(Cl)c(O)c(Cl)c1)c1cc(Cl)c(O)c(Cl)c1	inactive
CCC(=O)O[C@H]1CC[C@H]2[C@@H]3CCC4=CC(=O)CC[C@]4(C)[C@H]3CC[C@]12C	inactive
S=C1NCCN1	inactive
CC(C)C(=O)OCC(C)(C)C(OC(=O)C(C)C)C(C)C (stereo unspecified)	inactive
Oc1cc(Cl)ccc1Cl	inactive
CNC(=O)Oc1cccc2c1OC(C)(C)O2	inactive
CCOc1cc(C=O)ccc1O	inactive

molecular target: Peroxisome proliferator-activated receptor gamma (Homo sapiens) (UniProt P37231); experiment: qHTS assay to identify small molecule agonists of the peroxisome proliferator-activated receptor gamma (PPARg) signaling pathway (AID 743094; active = well fitted activation curve with a large enough effect in the signal ratio in the repeat runs, not every such curve was filed as active; the % refers to the signal ratio); conditions: HEK293H PPARg-UAS-bla, beta-lactamase FRET ratio, 17 h; series mostly up to 57 µM; activation: at the top concentration
Sequence (P37231 whole entry, looked up): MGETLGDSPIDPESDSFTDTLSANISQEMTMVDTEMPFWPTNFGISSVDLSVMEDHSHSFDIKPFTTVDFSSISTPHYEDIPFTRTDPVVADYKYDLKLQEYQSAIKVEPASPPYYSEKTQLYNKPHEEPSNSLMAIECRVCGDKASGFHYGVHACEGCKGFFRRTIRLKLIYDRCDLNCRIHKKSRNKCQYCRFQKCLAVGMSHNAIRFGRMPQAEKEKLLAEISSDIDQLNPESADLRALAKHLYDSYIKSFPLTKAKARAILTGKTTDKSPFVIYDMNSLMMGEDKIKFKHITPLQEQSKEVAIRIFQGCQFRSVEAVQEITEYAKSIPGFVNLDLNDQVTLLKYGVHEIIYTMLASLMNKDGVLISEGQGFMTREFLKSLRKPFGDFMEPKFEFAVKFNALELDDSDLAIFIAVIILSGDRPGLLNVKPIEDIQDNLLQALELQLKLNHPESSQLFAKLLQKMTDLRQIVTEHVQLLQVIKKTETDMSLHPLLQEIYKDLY
Procedure, shortened: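 HEK293H PPARg-bla cells, 5 h settle at 37C/5% CO2; compound (DMSO) 17 h, 37C; B/G FRET substrate 1 h RT; fluorescence intensity read-out. qHTS format.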

Compound	Potency	activation
O=[N+]([O-])c1ccc(O)c([N+](=O)[O-])c1	inactive	
N[C@@H](Cc1ccc(N(CCCl)CCCl)cc1)C(=O)O	inactive	
c1ccc(P(c2ccccc2)c2ccccc2)cc1	inactive	
O=[N+]([O-])c1c(Cl)c(Cl)c(Cl)c(Cl)c1Cl		-4.16% (inactive)
CC1(C)C(C=C(Cl)Cl)C1C(=O)OC(C#N)c1cccc(Oc2ccccc2)c1 (stereo unspecified)		0.745% (inactive)
CCCCCc1cc(O)cc(O)c1		-10.7% [at 78.9 µM] (inactive)
CCOc1cc(Oc2ccc(C(F)(F)F)cc2Cl)ccc1[N+](=O)[O-]	inactive	
Brc1ccc(Oc2cc(Br)c(Br)cc2Br)c(Br)c1		-0.945% (inactive)
CCC(CC)Nc1c([N+](=O)[O-])cc(C)c(C)c1[N+](=O)[O-]		-3.98% (inactive)
CCCCN(CC)c1c([N+](=O)[O-])cc(C(F)(F)F)cc1[N+](=O)[O-]		-6.85% (inactive)
CCC(C)c1cc([N+](=O)[O-])cc([N+](=O)[O-])c1O (stereo unspecified)	inactive	
Cc1c(COC(=O)[C@@H]2[C@H](/C=C(\Cl)C(F)(F)F)C2(C)C)cccc1-c1ccccc1	inactive	
CCOC(=O)C(C)OC(=O)c1cc(Oc2ccc(C(F)(F)F)cc2Cl)ccc1[N+](=O)[O-] (stereo unspecified)	inactive	
Oc1cc(Cl)ccc1Cl	inactive	
CNC(=O)Oc1cccc2c1OC(C)(C)O2	inactive	

molecular target: Peroxisome proliferator-activated receptor gamma (Homo sapiens) (UniProt P37231); experiment: qHTS assay to identify small molecule antagonists of the peroxisome proliferator-activated receptor gamma (PPARg) signaling pathway (AID 743191; calls by dose curve; note: nearly all actives have a fitted effect of over 30% in size; note: potency is the fitted concentration of half-maximal effect); conditions: HEK293H PPARg-UAS-bla, beta-lactamase ratio, antagonist, 17 h; series mostly up to 62.6 µM; ratio activity, negative = inhibition: at the top concentration
Procedure, shortened: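 GeneBLAzer PPARg UAS-bla HEK293H cells, 5 h post-plating, exposed to compounds 17 h at 37C. LiveBLAzer B/G FRET substrate added for 1 h at room temperature; beta-lactamase reporter read by fluorescence intensity.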

Compound	ratio activity, negative = inhibition	Potency
O=[N+]([O-])c1ccc(O)c([N+](=O)[O-])c1	-21.5% [at 81.1 µM] (inactive)	
N[C@@H](Cc1ccc(N(CCCl)CCCl)cc1)C(=O)O	-12.9% (inactive)	
c1ccc(P(c2ccccc2)c2ccccc2)cc1		inactive
CC1(C)C(C=C(Cl)Cl)C1C(=O)OC(C#N)c1cccc(Oc2ccccc2)c1 (stereo unspecified)	2% (inactive)	
ClC1C(Cl)C(Cl)C(Cl)C(Cl)C1Cl (stereo unspecified)		inactive
CCCCCc1cc(O)cc(O)c1		24.7 µM (active)
CCOc1cc(Oc2ccc(C(F)(F)F)cc2Cl)ccc1[N+](=O)[O-]		inactive
CCC(CC)Nc1c([N+](=O)[O-])cc(C)c(C)c1[N+](=O)[O-]	-20% [at 81.1 µM] (inactive)	
CCCCN(CC)c1c([N+](=O)[O-])cc(C(F)(F)F)cc1[N+](=O)[O-]		inactive
Oc1ccc(-c2ccccc2)cc1		30.5 µM (active)
c1nc[nH]n1	3.42% (inactive)	
CCC(C)c1cc([N+](=O)[O-])cc([N+](=O)[O-])c1O (stereo unspecified)	-21.7% (inactive)	
C#CCOS(=O)OC1CCCCC1Oc1ccc(C(C)(C)C)cc1 (stereo unspecified)		43.6 µM (active)
Cc1cc(Cl)ccc1OCCCC(=O)O		inactive
CCCCNC(=O)n1c(NC(=O)OC)nc2ccccc21	-11.5% (inactive)	
CCC(C)(c1ccc(O)cc1)c1ccc(O)cc1		30.9 µM (active) and 38.9 µM (active)
CC(C)C(=O)OCC(C)(C)C(OC(=O)C(C)C)C(C)C (stereo unspecified)	9.16% (inactive)	
Oc1cc(Cl)ccc1Cl	13% (inactive)	
CNC(=O)Oc1cccc2c1OC(C)(C)O2	-10.9% (inactive)	
